# Source: PubChem BioAssay
# Most compounds without a hit are left out; they make up all but 4.8% or so of the library.
# USP1 inh – inhibitors of human USP1/UAF1 deubiquitinase | O94782 | hit rate 0.23% among 390,000 | recombinant USP1/UAF1, Ub-Rhodamine cleavage fluorescence | AID 743255 | Potency, µM (doses to about 57.1 µM), hits mostly inhibitors; note: nearly all actives have a fitted effect of over 60% in size
#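 USP1/UAF1 complex at 1 nM was preincubated with compound for 15 min at room temperature, then Ub-Rho substrate (150nM final) was added. Fluorescence (480/540 nm) was read kinetically, 6 reads every 60 seconds.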
# ATXN2 expr inh – ATXN2 expression inhibition | HEK-293 ATXN2-luciferase reporter, luminescence, 24 h | Potency, µM (top dose mostly 57 µM), usual class: inhibitors | hit rate 0.72% among 360,000 | AID 1745845; note: nearly all actives have a fitted effect of over 55% in size
#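 qHTS (up to 57 uM final) was run with 24 h compound exposure of reporter cells at 37 °C. Each well was multiplexed: SteadyGlo luminescence measured ATXN2-luciferase expression after a fluorogenic Gly-Phe-AFC viability readout (25 uM final).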
# IL1B secr inh – inhibitors of inflammasome signaling (IL-1 beta secretion) | THP-1 LPS/ATP IL-1B secretion, AlphaLISA, 16 h; active compounds read low | hit rate 4.7% among 360,000 | activity change, % at 57.5 µM; in the data active = activity change below about -50%; inconclusive = mostly about -30% to -49%
#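 THP-1 cells pretreated 1 hr with compounds (up to 57.5 uM final), then stimulated with LPS (250 ng/mL final) plus ATP (1.25 mM final); secreted IL-1B measured by AlphaLISA after 16 hr, decreased signal indicating inhibition.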
# USP2a inh – USP2a (human) protease inhibition; O75604; USP2 core, Ub-CHOP2 coupled fluorogenic reporter, 485/531; Potency, µM (doses to about 38.3 µM), most hits filed as inhibitors; hit rate 0.01% among 330,000; AID 463254
# Target sequence (O75604 whole entry, looked up): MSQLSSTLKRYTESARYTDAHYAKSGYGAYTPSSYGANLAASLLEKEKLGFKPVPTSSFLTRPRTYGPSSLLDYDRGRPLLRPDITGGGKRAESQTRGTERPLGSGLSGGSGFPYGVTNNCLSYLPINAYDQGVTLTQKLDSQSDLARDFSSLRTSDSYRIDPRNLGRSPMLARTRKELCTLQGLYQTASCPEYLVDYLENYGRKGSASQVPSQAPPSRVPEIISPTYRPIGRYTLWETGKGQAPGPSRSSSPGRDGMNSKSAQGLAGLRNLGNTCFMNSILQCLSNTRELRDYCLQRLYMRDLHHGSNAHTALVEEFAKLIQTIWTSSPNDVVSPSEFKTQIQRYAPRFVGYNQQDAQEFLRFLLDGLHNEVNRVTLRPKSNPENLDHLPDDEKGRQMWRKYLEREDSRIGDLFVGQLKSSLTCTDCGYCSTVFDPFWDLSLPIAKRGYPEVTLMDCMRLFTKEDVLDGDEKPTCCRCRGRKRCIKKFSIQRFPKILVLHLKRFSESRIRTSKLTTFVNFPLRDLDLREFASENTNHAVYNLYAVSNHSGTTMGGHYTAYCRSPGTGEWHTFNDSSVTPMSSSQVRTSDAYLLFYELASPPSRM
#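 Cell-free coupled assay: 10nM USP2 core preincubated 30min RT with compound in Tris-HCl pH 8.0/CaCl2/CHAPS buffer, then 25nM Ub-CHOP2 and 25nM reporter substrate; fluorescence (Ex 485/Em 531) read after 60min RT, normalized to NEM inhibition, concentration-response curves fitted.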
# ATXN viability – viability counter-screen for ATXN expression inhibitors; S2 cells (HEK-293 line with an ATXN2-luciferase reporter) viability, CellTiter-Fluor protease fluorescence, 24 h; Potency, µM (titrated, usually from 56.7 µM), most hits filed as cytotoxic; hit rate 0.49% among 400,000; AID 651635; note: nearly all actives have a fitted effect of over 40% in size
# Hits are given with their value; . = inactive; ? = inconclusive; / = no result given; [ ] = remark or other dose. Unless noted, calls come from the whole dose curve; as a rule, active = well fitted curve in the direction sought with a large enough effect; inconclusive = small, poorly fitted or top-dose-only effect, or another doubt; inactive = no such curve, though single readings can be large; an effect the other way counts as inactive or inconclusive.
SMILES,USP1 inh,ATXN2 expr inh,IL1B secr inh,USP2a inh,ATXN viability
Cc1ccc(C(=O)O/N=C(\N)c2ccccn2)cc1,.,13µM,.,.,.
COC(=O)[C@@H]1CCCN1Cc1ccc2c(c1)CN(Cc1cccn1-c1ncccn1)CCO2,/,/,/,/,.
CCOC(=O)c1cc(NC(=O)c2ccc(OC)cc2)c(=O)n2c1oc1ccc(Cl)cc12,.,.,/,/,.
CC1CCN(c2nc(CN3CCCCC3)nc3scc(-c4ccccc4)c23)CC1,.,?,-74,.,/
CCN(CC)Cc1c(O)ccc2occ(C(=O)c3ccc(OC)cc3)c12,.,.,.,.,.
COc1ccc(CN2C(=NC(=O)C3CC3)SC3CS(=O)(=O)CC32)cc1OC (stereo not given),.,.,.,.,.
O=[N+]([O-])c1ccc2c(c1)C(N1CCN(CCO)CC1)Cc1ccc(F)cc1S2 (stereo not given),/,.,.,/,?
CCN(CC)CCNC(=O)c1cc(Nc2ccc(OC)c(OC)c2)nc2ccccc12,.,.,-58.0,.,.
CC1=C(C(=O)NCc2ccc(C)cc2)C2(CCCCC2)OC1=O,.,/,/,/,/
O=C(CNC(=O)c1ccccc1F)OCc1nc2ccc(Cl)cc2n1CCO,.,?,.,.,.
Cc1cc(NS(=O)(=O)c2ccc(Nc3nc(-c4ccc(O)cc4)cs3)cc2)no1,.,.,.,.,.
C/C(N)=C(/C#N)C(=O)COC(=O)c1ccncc1,.,.,?,.,.
COc1cc(=O)n2c(c1C(=O)NCc1ccco1)CCN(Cc1cccc(C)n1)CC2,/,/,/,/,.
CCOC(=O)c1c(NC(=O)CSc2nc3ccccc3[nH]2)sc2c1CC(C)(C)NC2(C)C,.,.,-50.5,.,?
O=C(Nc1ccc(Br)cc1Cl)c1ccc(OCC2CCCO2)cc1 (stereo not given),.,.,-81,.,.
CC1=NC(C)(C)Cc2ccccc21,.,.,.,.,.
Cc1cc(C)n(CC(C)C(=O)O)n1 (stereo not given),.,.,-79,.,.
O=C(Nc1ccc(Cl)cc1)/C(=C/c1cccc(O)c1)c1nc2ccccc2s1,.,8.9µM,-101,.,/
Cc1cccc(CCN(C(=O)c2snc(C(N)=O)c2N)C(C(=O)NCC2CCCO2)c2ccc(F)cc2)c1 (stereo not given),.,.,-51.6,.,.
CN1c2ccccc2Oc2nnc(Cl)cc21,.,.[11.3 µM],-51.8,.,/
CCCOc1ccc(-c2cc(C(F)(F)F)c(C#N)c(SCC(=O)O)n2)cc1,.,.,-71,.,.
CCCCCCCCSc1nnc(/N=C/N(C)C)s1,.,.,.,.,.
CCN(CC)c1ccc(Nc2nc(N3CCOCC3)c3ccccc3n2)cc1,.,.,-110.6,.,.
Cc1cc(C)c(C(=O)/C=C/c2ccc3c(c2)OCO3)c(=O)[nH]1,.,.,-91,.,.
C#CCOc1nc(C)cc(C)c1S(=O)(=O)c1ccccc1C,.,.,-56,.,.
SMILES,USP1 inh,ATXN2 expr inh,IL1B secr inh,USP2a inh,ATXN viability
CC(=O)N1CCN(c2ccc(Nc3ncnc4c3oc3ccccc34)cc2)CC1,.,?,-81,.,?
Nc1c(C(=O)O)sc2nc(-c3ccccc3)c3c(c12)CCCC3,.,/,.,.,.
COc1ccc(CN2C(=O)/C(=C/c3ccc(-c4ccc(Cl)c(C(=O)O)c4)o3)SC2=S)cc1,/,/,/,.,/
Cc1cnc(SCc2ccccn2)nc1C1CCCN(C(=O)c2cc3ccccc3oc2=O)C1 (stereo not given),/,/,/,/,.
COc1cnc(-c2ccccn2)nc1N(C)C,.,15.8µM,-58.0,.,?
COc1ccc(C(=O)NCC(c2cccnc2)N2CCc3ccccc3C2)cc1OC (stereo not given),.,/,/,/,/
Cc1ccc(-c2nc(NCCN(C)C)c3ccccc3n2)cc1,.,.,-95,.,.
Oc1c(N=Nc2nn[nH]n2)ccc2ccccc12,/,.,.,/,22.4µM
O=c1oc2ccccc2nc1/C=C(O)/C=C\c1ccccc1,?,.,-54,.,.
O=S(=O)(NC1=NCCCCC1)c1ccc2sc(NS(=O)(=O)c3ccc4ccccc4c3)nc2c1,.,/,-54,.,.
Cc1cc(Br)ccc1N=C1NC(=O)CS1,.,.,.,.,.
Cn1cc([N+](=O)[O-])c(C(=O)Nc2cc(Oc3cccnc3)cc([N+](=O)[O-])c2)n1,.,.,-96,.,?
CCC1CCCCN1CCCNC(=O)c1cn(CC)c2ccc(S(=O)(=O)N3CCc4ccccc4C3)cc2c1=O (stereo not given),.,.,-99,.,.
CN(Cc1ccon1)C(=O)c1cnn(-c2ncc3c(n2)-c2ccccc2CCC3)c1C1CC1,/,/,/,/,.
COc1ccc(/C=C/C(=O)NCC(=O)N/N=C/c2cc(Br)ccc2OCc2ccccc2)cc1,.,.,.,.,16µM
CCOC(=O)c1c(C)oc2c1c(C(c1cccnc1)N1CCOCC1)c(O)c1ccccc12 (stereo not given),.,?,-110,.,/
NC(=O)CSc1nc(-c2ccccc2)nc2c1CCCC2,.,.,.,.,.
Fc1ccc(N2CCN(Cc3cccn3-c3nnc(N4CCN(C5CCCCC5)CC4)s3)CC2)cc1,.,.,/,/,.
COC(=O)[C@H]1C[C@H](OC(=O)NCc2ccco2)[C@@]2(O)CN(S(=O)(=O)c3ccc(C)cc3)CC2[C@H]1C(=O)OC (stereo not given in full),.,.,-64,/,.
O=[N+]([O-])c1cccc(N/N=C/c2ccc(N3CCOCC3)cc2)c1,.,?,-63,.,?
COCCNC(=O)c1c(N)n(-c2cccc(C)c2)c2nc3ccccc3nc12,.,.,-52.7,.,/
COc1ccc(Cn2ccnc2SCC(=O)Nc2ccc3c(c2)OCCO3)cc1,.,/,/,/,/
O=C1CCCC1C(=O)Nc1ccc2ccccc2c1 (stereo not given),.,/,?,.,.
O=C(NC1CCCCC1)C(c1cccnc1)N(C(=O)CCl)c1ccccc1Cl (stereo not given),.,.,-89,.,.
Nc1c(C(=O)NCCN2CCOCC2)c2nc3ccccc3nc2n1-c1ccccc1,.,.,-52.4,.,/
CCc1cccc(NC(=O)CCc2c(C)nn(-c3ccc(N4CCCCC4)nn3)c2C)c1,.,.,.,.,.
Cc1cccc(NC(=O)C[n+]2ccc(N(C)C)cc2)c1,.,.,.,.,.
Cc1ccc(NC(=O)c2cc(Cl)ccc2[N+](=O)[O-])cc1C,.,.,-100,.,?
Nc1nc(Sc2c([N+](=O)[O-])cc(C(F)(F)F)cc2[N+](=O)[O-])n[nH]1,.,.,-99.5,.,.
CCN(CC)S(=O)(=O)c1ccc(C(=O)Nc2cccc(C)c2)cc1,.,.,?,.,.
